Results as given in the supplement of paper PMC9334596.
“And” between values parts separate entries of the source, which are not always exact repeats. Equal entries are not always repeated. The full ranking holds about 5,300 compounds; the median of “PER2::LUC luminescence relative to vehicle control” is about 0.96, and the highest 2% start at about 1.3. This excerpt belongs to a sample that is enriched for the highest values.

Tested on: mPer2Luc MEF
Assay: PER2::LUC luminescence relative to vehicle control (fold of vehicle); higher = higher PER2::LUC reporter signal
Settings: 10 µM
Procedure, shortened: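 The reported values are PER2::LUC luminescence as fold of vehicle control in mouse embryonic fibroblasts carrying the mPer2Luc reporter. Cells were seeded at ~3000 per well in 384-well plates in DMEM with 10% FBS at 37 °C and 5% CO2, and compounds were added at 10 μM 48 h later. ONE-Glo luminescence was read 24 h and 30 h after treatment.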

Row | Structure (SMILES) | PER2::LUC luminescence (time after treatment 24 h) | PER2::LUC luminescence (time after treatment 30 h)
1 | O=c1cc(-c2ccc(O)cc2)oc2ccc(O)cc12 | 1.72 | 1.87
2 | C[C@@](N)(C(=O)O)c1ccc(C(=O)O)cc1 | 1.01 | 0.938
3 | O=C(O)[C@@]1(CCCCCCOc2ccc(Cl)cc2)CO1 | 0.936 | 1.01
4 | CCOC(=O)[N-]c1c[n+](N2CCOCC2)no1 | 1.09 | 1.74
5 | Nc1n[n+]([O-])c2ccccc2[n+]1[O-] | 1.36 | 1.15
6 | N/C(=N\C(=O)c1nc(Cl)c(N)nc1N)NCc1ccccc1 | 1.08 | 0.986
7 | COc1ccc(SC(=O)N[C@@H](CCC(=O)O)C(=O)O)cc1 | 0.852 | 0.909
8 | COc1cccc(NC(=O)/C=C/c2ccc(Cl)cc2)c1 | 1.39 | 1
9 | CCc1c(C(=O)NNC(=O)[C@@H](O)c2cc(F)cc(F)c2)ccc(O)c1C | 1.02 | 1.09
10 | COc1cc(N2CCOCC2)ccc1NC(=O)c1csc(-c2cccnc2)n1 | 0.906 | 1.02
11 | O=C(O)c1ccccc1C(=O)Nc1ccc(S(=O)(=O)Nc2nccs2)cc1 | 0.993 | 0.892
12 | CCOC(=O)c1ccc(O)cc1 | 1.06 and 0.859 | 1.02 and 0.79
13 | C#CCCC(=O)O | 1.07 | 0.985
14 | CSC[C@H]1O[C@@H](n2cnc3c(N)ncnc32)[C@H](O)[C@@H]1O | 0.938 | 0.773
15 | Cn1c2ncnc-2c(O)n(C)c1=O | 1.14 | 1.18
16 | Cc1c(OCC(F)(F)F)ccnc1C[S@@+]([O-])c1nc2ccccc2[nH]1 | 1.68 and 1.14 | 1.73 and 1.12
17 | OCC12COC(c3ccc(F)cc3)N1C(c1ccc(F)cc1)OC2 (stereo not given) | 1.07 | 1.03
18 | O=C(NCc1cccs1)c1cc2nc(-c3ccco3)cc(C(F)(F)Cl)n2n1 | 1.03 | 1.11
19 | C[C@@H]1CCNC(=O)c2cc3ccc(C(=O)Nc4nc5ccccc5n4CCCN(C)C)cc3n21 | 0.548 | 0.586
20 | CC(C(=O)Nc1cc(C#N)ccc1CCCC(=O)O)c1ccc(F)c2ccccc12 (stereo not given) | 1.06 | 1.03
21 | N[C@@H](CCS(=O)O)C(=O)O | 0.964 | 0.944
22 | CC(C)C1=CC2=CC[C@@H]3[C@](C)(CCC[C@@]3(C)C(=O)O)[C@H]2CC1 | 1.34 | 1.15
23 | COc1ccc(/C=C/C(=O)c2ccc(O)cc2O)cc1 | 1.51 | 1.56
24 | CC1=CC(=O)C(C(C)C)=C/C1=N/OC(=O)c1ccccc1C | 1.11 | 0.994
25 | O=c1cccc2ccc(O)c(O)c2c1O | 0.987 | 0.83
26 | COc1cc(NC(=O)c2ccc(-c3ccc(Cl)cc3)o2)cc(OC)c1 | 0.947 | 1.04
27 | CNC(=O)[C@H]1O[C@@H](n2cnc3c(N)ncnc32)[C@H](O)[C@@H]1O | 1.11 | 1.03
28 | NCC(O)CC(=O)O (stereo not given) | 1.23 and 1.06 | 1.56 and 0.991

Row | Structure (SMILES) | PER2::LUC luminescence (time after treatment 24 h) | PER2::LUC luminescence (time after treatment 30 h)
29 | N[C@H](C(=O)O)c1ccc(O)c(C(=O)O)c1 | 1.02 | 0.987
30 | CN(c1nccc(=O)[nH]1)C1CCN(c2nc3ccccc3n2Cc2ccc(F)cc2)CC1 | 1.07 | 1.45
31 | FC(F)(F)c1ccc(Nc2nc(-c3c(C(F)(F)F)nc4ccccn34)cs2)cc1 | 0.269 | 0.305
32 | COc1ccccc1N1CCN(CCN2C(=O)N=C3C(=Nc4ccccc43)C2=O)CC1 | 0.831 | 0.823
33 | COc1ccc2[nH]cc(CCNC(=O)C3CC3)c2c1 | 0.901 | 0.938
34 | C[C@@H]1O[C@@H](O[C@@H]2[C@@H](O)[C@H](O)[C@@H](CO)O[C@H]2c2c(O)cc(O)c3c(=O)cc(-c4ccc(O)cc4)oc23)[C@H](O)[C@H](O)[C@H]1O | 1.04 | 0.979
35 | O=c1c(-c2ccc(O)cc2)coc2cc(O)cc(O)c12 | 1.07 | 1.06
36 | CN1CCc2ccccc2Cc2[nH]c3ccccc3c2CC1 | 1.11 | 0.824
37 | CC(=O)N[C@H]1[C@H]([C@H](O)[C@H](O)CO)OC(O)(C(=O)O)C[C@@H]1O (stereo not given in full) | 1.03 | 0.921
38 | Cc1nc(C#Cc2cccnc2)cs1 | 1.15 | 1.26
39 | O=c1cc(-c2ccc(O)cc2)oc2cc(O)c([C@@H]3O[C@H](CO)[C@@H](O)[C@H](O)[C@H]3O)c(O)c12 | 0.972 | 0.983
40 | NCCc1c[nH]cn1 | 0.832 and 0.572 | 0.983 and 0.838
41 | O=C(O)/C=C/c1ccc(-c2ccc(O)c(C34CC5CC(CC(C5)C3)C4)c2)cc1 | 0.735 | 0.721
42 | CCCCC/C=C\C[C@@H](O)/C=C/c1cccc(C[C@@H](O)CCCCO)n1 | 1.07 | 0.841
43 | COc1ccc(C(=O)c2ccccc2)c(O)c1 | 1.22 | 1.21
44 | OC[C@H]1O[C@@H](O[C@@H]2OC=C[C@H]3[C@H](O)[C@@H]4O[C@]4(CO)[C@@H]23)[C@H](O)[C@@H](O)[C@@H]1O | 1.04 | 1
45 | CC1(O)CCC(C(C)(C)O)CC1 (stereo not given) | 0.901 and 0.99 | 0.986 and 0.688
46 | CCCCC(CC)COC(=O)c1ccccc1O (stereo not given) | 1.07 | 1.63
47 | OC[C@H]1O[C@@H](n2cnc3c(Nc4ccccc4)ncnc32)[C@H](O)[C@@H]1O | 1.41 | 1.13
48 | C=C1/C(=C\C=C2/CCC[C@]3(C)[C@@H]([C@H](C)CC[C@@H](O)C(C)(C)O)CC[C@@H]23)C[C@@H](O)C[C@@H]1O | 0.999 | 0.835
49 | COc1ccc2[nH]c([S+]([O-])Cc3ncc(C)c(OC)c3C)nc2c1 (stereo not given) | 0.886 | 1.08
50 | O=C(Nc1cccc(NC(=O)c2cccc(O)c2O)c1)c1cccc(O)c1O | 0.916 | 1.34
51 | O=C1C[C@@H](c2ccc(O)c(O)c2)Oc2cc(O)cc(O)c21 | 0.983 | 1.05
52 | c1ccc2[nH]c(-c3cscn3)nc2c1 | 1.41 | 1.35
53 | c1ccc(-c2ccc(C(c3ccccc3)n3ccnc3)cc2)cc1 (stereo not given) | 1.45 | 1.32
54 | COc1cc2c3cc1Oc1c(OC)c(OC)cc4c1[C@@H](Cc1ccc(OC(=O)c5ccc([N+](=O)[O-])cc5)c(c1)Oc1ccc(cc1)C[C@@H]3N(C)CC2)N(C)CC4 | 0.754 | 0.76
55 | COc1ccc(CCC(=O)Nc2nc3ccc(Cl)cc3s2)cc1OC | 0.875 and 0.954 | 1.04 and 0.951
